Laboratory results reported in PubChem BioAssay (NCI).
“And” between values parts separate entries of the source, which are not always exact repeats. Equal entries are not always repeated. Compounds without any hit were thinned out: in the full panel of roughly 79,000, 15% have a hit. A structure can be active in one record and inactive in another. The source made the active and inactive calls. No stated cut-off is given here; in the data, active means growth inhibition above about 70%; inactive means the rest.

Key:
[1] = NCI Yeast Anticancer Drug Screen. Data for the rad52 strain (AID 147);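 further: 0% = growth of vehicle-treated control cultures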; conditions: S. cerevisiae rad52 mutant growth inhibition, stronger effect = higher value
Outline: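 Measured: yeast growth inhibition. System: strain with a defined DNA damage repair alteration. Reference: vehicle-treated control cultures.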

[2] = NCI Yeast Anticancer Drug Screen. Data for the wt1 strain (AID 149);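 further: 0% = growth of vehicle-treated wt1 cultures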; conditions: S. cerevisiae wt1 strain (SPY 50644) growth inhibition, stronger effect = higher value
Outline: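 Measured: growth of wt1 yeast under compound versus vehicle treatment, reported as inhibition.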

[3] = NCI Yeast Anticancer Drug Screen. Data for the rad50EPP+ strain (AID 151);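 further: 0% = growth of vehicle-treated control cultures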; conditions: S. cerevisiae rad50 mutant strain, stronger effect = higher value
Outline: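 One strain with a rad50 alteration (rad50EPP+) was compound-treated, its growth then compared to that of vehicle controls.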

[4] = NCI Yeast Anticancer Drug Screen. Data for the mgt1 strain (AID 153); conditions: S. cerevisiae mgt1 mutant growth inhibition, stronger effect = higher value
Outline: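 After exposure of the mgt1 yeast mutant to compound, growth was measured and reported as inhibition compared with vehicle controls.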

[5] = NCI Yeast Anticancer Drug Screen. Data for the rad50 strain (AID 155);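 further: 0% = growth of vehicle-only cultures of the same strain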; conditions: S. cerevisiae rad50 strain growth inhibition, stronger effect = higher value
Outline: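 Growth of the mutant yeast was measured after compound exposure and referenced to vehicle-treated cultures.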

[6] = NCI Yeast Anticancer Drug Screen. Data for the mec2-1 strain (AID 157); conditions: S. cerevisiae mec2-1 strain, stronger effect = higher value
Outline: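 Test agents were screened against the mec2-1 yeast strain, with defined DNA repair or cell cycle alteration. Growth was scored as inhibition against vehicle-only controls.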

[7] = NCI Yeast Anticancer Drug Screen. Data for the rad14 strain (AID 159);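 further: 0% = growth of vehicle-treated control cultures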; conditions: S. cerevisiae rad14 strain growth inhibition, stronger effect = higher value
Outline: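 Here, inhibition of yeast growth was measured after compound exposure, using a strain with a genetic defect in DNA damage repair and vehicle-treated cultures as the reference.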

[8] = NCI Yeast Anticancer Drug Screen. Data for the sgs1 mgt1 strain (AID 161);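 further: 0% = growth of cultures given vehicle only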; conditions: S. cerevisiae sgs1 mgt1 strain, stronger effect = higher value
Outline: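 Genetically altered yeast, compound exposure, growth inhibition relative to vehicle.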

[9] = NCI Yeast Anticancer Drug Screen. Data for the CLN2oe strain (AID 163);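 further: 0% = growth of vehicle-only control cultures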; conditions: S. cerevisiae CLN2oe strain, stronger effect = higher value
Outline: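 Here, growth inhibition in a cell-cycle-altered yeast strain after compound exposure was quantified against vehicle control growth.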

[10] = NCI Yeast Anticancer Drug Screen. Data for the cln2 rad14 strain (AID 165);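 further: 0% = growth equal to vehicle treated cultures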; conditions: S. cerevisiae cln2 rad14 strain, stronger effect = higher value
Outline: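 Growth of compound-exposed yeast (cln2 rad14 genotype) measured and expressed as inhibition relative to vehicle.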

[11] = NCI Yeast Anticancer Drug Screen. Data for the bub3 strain (AID 167); conditions: S. cerevisiae bub3 mutant strain, stronger effect = higher value
Outline: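 Whole-cell yeast assay. The mutant strain was incubated with compounds, and growth inhibition was determined by comparison with vehicle-treated cells.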

[12] = NCI Yeast Anticancer Drug Screen. Data for the mlh1 strain (AID 171);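 further: 0% = growth of vehicle-treated control cultures of the same strain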; conditions: S. cerevisiae mlh1 strain growth inhibition, stronger effect = higher value
Outline: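 Here the genetically defined yeast mutant is grown with each compound, and the extent to which its growth falls below that of vehicle-exposed cells is reported.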

[13] = NCI Yeast Anticancer Drug Screen. Data for the sgs1 strain (AID 173);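 further: 0% = growth of vehicle-only control cultures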; conditions: S. cerevisiae sgs1 mutant, stronger effect = higher value
Outline: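 Relative growth inhibition, referenced to vehicle, was determined in a yeast strain with a defined alteration affecting DNA damage repair or cell cycle control after compound exposure.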

[14] = NCI Yeast Anticancer Drug Screen. Data for the mlh1 rad18 strain (AID 175); conditions: S. cerevisiae mlh1 rad18 strain growth inhibition, stronger effect = higher value
Outline: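 In this whole-cell yeast screen, a strain with altered DNA damage repair is challenged with compound, and its growth is measured against matched vehicle-treated controls.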

[15] = NCI Yeast Anticancer Drug Screen. Data for the rad18 strain (AID 177); conditions: S. cerevisiae rad18 mutant growth inhibition, stronger effect = higher value
Outline: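 Screen uses a yeast strain with a defined lesion in DNA damage repair; compound effect is read as loss of growth compared to untreated vehicle cultures.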

[16] = NCI Yeast Anticancer Drug Screen. Data for the wt2 strain (AID 169);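 further: 0% = growth of vehicle-treated yeast cultures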; conditions: S. cerevisiae wt2 strain growth inhibition, stronger effect = higher value
Outline: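 Genetically defined yeast strains from a DNA-repair/cell-cycle panel were used. Compound-exposed yeast growth was measured, and the inhibition was calculated relative to vehicle treatment.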

[17] = at 5.0 µM (retest, dose inferred, filed as 0.5)
[18] = at 50.0 µM (retest, dose inferred, filed as 5.0)

Measured: growth inhibition

Cc1nc2c(Br)cc(Br)cc2c(=O)n1-c1ccccc1NC1OCC(O)C(O)C1O (stereo unspecified)
74% (active) and 68% (inactive): [5]; [18]
active: [1]; at 100.0 µM 97% | [2]; at 100.0 µM 93% | [4]; at 100.0 µM 97% | [5]; at 50.0 µM 94.5% and 89.8% | [5]; at 100.0 µM 96% | [6]; at 100.0 µM 96% | [7]; at 100.0 µM 94% | [9]; at 33.0 µM 72% | [9]; at 100.0 µM 97% | [10]; [18] 95% and 85% | [11]; at 50.0 µM 97.2% and 78.4% | [11]; at 100.0 µM 96% | [12]; at 100.0 µM 92% | [13]; at 100.0 µM 88% | [14]; [18] 93% and 74% | [14]; at 50.0 µM 95.2% and 82.2% | [15]; at 100.0 µM 97%
88.5% (active) and 61.5% (inactive): [8]; at 50.0 µM
inactive: [1]; at 1.2 µM 1% | [1]; at 3.7 µM 4% | [1]; at 11.0 µM 25% | [1]; at 33.0 µM 44% | [2]; at 1.2 µM -50% | [2]; at 3.7 µM 3% | [2]; at 11.0 µM 9% | [2]; at 33.0 µM 28% | [3]; at 1.2 µM 37% | [3]; at 3.7 µM 36% | [3]; at 11.0 µM 17% | [3]; at 33.0 µM 20% | [3]; at 100.0 µM 8% | [4]; at 1.2 µM 25% | [4]; at 3.7 µM 21% | [4]; at 11.0 µM 20% | [4]; at 33.0 µM 39% | [5]; at 1.2 µM 0% | [5]; at 3.7 µM 6% | [5]; [17] 10% and 17% | [5]; at 11.0 µM 18% | [5]; at 33.0 µM 63% | [6]; at 1.2 µM 7% | [6]; at 3.7 µM 9% | [6]; [17] 10% and 22% | [6]; at 11.0 µM 14% | [6]; at 33.0 µM 38% | [7]; at 1.2 µM 2% | [7]; at 3.7 µM 4% | [7]; at 11.0 µM 16% | [7]; at 33.0 µM 39% | [8]; [17] 12% and 11% | [8]; [18] 13% and 24% | [9]; at 1.2 µM 40% | [9]; at 3.7 µM 35% | [9]; at 11.0 µM 44% | [10]; [17] 40% and -2% | [11]; at 1.2 µM 11% | [11]; at 3.7 µM 5% | [11]; [17] 20% and 14% | [11]; at 11.0 µM 8% | [11]; at 33.0 µM 47% | [12]; at 1.2 µM 0% | [12]; at 3.7 µM 4% | [12]; at 11.0 µM 12% | [12]; at 33.0 µM 36% | [13]; at 1.2 µM 2% | [13]; at 3.7 µM 5% | [13]; at 11.0 µM 13% | [13]; at 33.0 µM 41% | [14]; [17] -23% and 18% | [15]; at 1.2 µM 42% | [15]; at 3.7 µM 41% | [15]; at 11.0 µM 41% | [15]; at 33.0 µM 62%
92% (active) and 51% (inactive): [11]; [18]
70.8% (active) and 22.4% (inactive): [6]; at 50.0 µM
91.5% (active) and 60.1% (inactive): [10]; at 50.0 µM
75% (active) and 23% (inactive): [6]; [18]

C=C(Cl)COC(=O)Nc1cccc(Cl)c1
active: [1]; at 33.0 µM 80% | [1]; at 100.0 µM 97% | [2]; at 100.0 µM 90% | [3]; at 33.0 µM 75% | [3]; at 100.0 µM 84% | [4]; at 100.0 µM 96% | [5]; at 33.0 µM 80% | [5]; [18] 79% | [5]; at 50.0 µM 82% | [5]; at 100.0 µM 97% | [6]; at 100.0 µM 91% | [7]; at 100.0 µM 97% | [9]; at 100.0 µM 94% | [11]; at 100.0 µM 92% | [16]; at 100.0 µM 98% | [13]; at 100.0 µM 97% | [14]; [18] 80% | [14]; at 50.0 µM 82.5% | [15]; at 100.0 µM 94%
inactive: [1]; at 1.2 µM 3% | [1]; at 3.7 µM 8% | [1]; at 11.0 µM 30% | [2]; at 1.2 µM -1% | [2]; at 3.7 µM -1% | [2]; at 11.0 µM 1% | [2]; at 33.0 µM 13% | [3]; at 1.2 µM 7% | [3]; at 3.7 µM 25% | [3]; at 11.0 µM 52% | [4]; at 1.2 µM -14% | [4]; at 3.7 µM -6% | [4]; at 11.0 µM -11% | [4]; at 33.0 µM 16% | [5]; at 1.2 µM 8% | [5]; at 3.7 µM 27% | [5]; [17] 0% | [5]; at 11.0 µM 58% | [6]; at 1.2 µM -19% | [6]; at 3.7 µM -10% | [6]; [17] -17% | [6]; at 11.0 µM -25% | [6]; at 33.0 µM 0% | [6]; [18] 19% | [6]; at 50.0 µM 3.15% | [7]; at 1.2 µM 1% | [7]; at 3.7 µM 2% | [7]; at 11.0 µM 4% | [7]; at 33.0 µM 39% | [8]; [17] -14% | [8]; [18] 47% | [8]; at 50.0 µM 45% | [9]; at 1.2 µM 0% | [9]; at 3.7 µM -5% | [9]; at 11.0 µM -10% | [9]; at 33.0 µM 3% | [10]; [17] 19% | [10]; [18] 16% | [10]; at 50.0 µM 25.1% | [11]; at 1.2 µM -17% | [11]; at 3.7 µM -17% | [11]; [17] -25% | [11]; at 11.0 µM -8% | [11]; at 33.0 µM 9% | [11]; [18] 18% | [11]; at 50.0 µM 34.4% | [16]; at 1.2 µM -3% | [16]; at 3.7 µM -1% | [16]; at 11.0 µM 1% | [16]; at 33.0 µM 39% | [13]; at 1.2 µM 0% | [13]; at 3.7 µM 3% | [13]; at 11.0 µM 13% | [13]; at 33.0 µM 63% | [14]; [17] -13% | [15]; at 1.2 µM -1% | [15]; at 3.7 µM -2% | [15]; at 11.0 µM 8% | [15]; at 33.0 µM 55%

O=c1ssc(=Nc2ccccc2)n1-c1ccccc1
active: [3]; at 100.0 µM 80% | [5]; [18] 99% | [5]; at 50.0 µM 99.5% and 99% | [5]; at 100.0 µM 72%
inactive: [1]; at 1.2 µM 10% | [1]; at 3.7 µM 9% | [1]; at 11.0 µM 5% | [1]; at 33.0 µM 20% | [1]; at 100.0 µM 62% | [2]; at 1.2 µM -3% | [2]; at 3.7 µM -5% | [2]; at 11.0 µM -4% | [2]; at 33.0 µM 0% | [2]; at 100.0 µM 11% | [3]; at 1.2 µM 6% | [3]; at 3.7 µM 3% | [3]; at 11.0 µM 3% | [3]; at 33.0 µM 32% | [4]; at 1.2 µM 0% | [4]; at 3.7 µM 2% | [4]; at 11.0 µM 0% | [4]; at 33.0 µM 12% | [4]; at 100.0 µM 39% | [5]; at 1.2 µM 9% | [5]; at 3.7 µM 5% | [5]; [17] 23% and 20% | [5]; at 11.0 µM 2% | [5]; at 33.0 µM 29% | [6]; at 1.2 µM -6% | [6]; at 3.7 µM -3%
